GPT2 inh – Primary qHTS assay for inhibitors of Glutamate pyruvate transaminase 2 (GPT2) | Alanine aminotransferase 2 (Homo sapiens), Q8TD30 | Recombinant GPT2, coupled pyruvate oxidase/HRP Amplex Red fluorescence | Potency, µM (doses to about 57.7 µM), without a hit: top-dose activity change, negative = inhibition, usual class: inhibitors | 100,000 compounds, 0.25% hits; note: potency is the fitted concentration of half-maximal effect; nearly all actives have a fitted effect of over 60% in size
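GPT2 10ng/uL, a-KG 250uM, L-Ala 2mM, HEPES pH7.5 + 0.0001% Tween; 30 min RT. Then Amplex mix (PO/HRP/ThPP), 30 min RT dark, fluorescence. AOA 50uM used as positive control.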
SNCA expr inhib – Primary qHTS assay for inhibitors of alpha-synuclein gene (SNCA) expression | HEK-293 SNCA-luciferase knock-in, luminescence, 24 h | Potency, µM (doses to about 57.2 µM), inactives show at the top dose activity change, negative = inhibition, hits mostly inhibitors | 140,000 compounds, 0.17% hits | AID 1671194, 2021;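 note: potency is the fitted concentration of half-maximal effect; plate controls were DMSO cells for no effect and cell-free wells for full effect; nearly all actives have a fitted effect of over 45% in size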
IP6K1 inhibitor – Primary qHTS assay for small molecule inhibitors of Inositol hexaphosphate kinase 1 (IP6K1); 140,000 compounds, 0.81% hits; AID 1645851, 2021; IP6K1 kinase, ADP-Glo luminescence, 2 h; hits give low values; Inositol hexakisphosphate kinase 1 (Homo sapiens), Q92551; activity change, % (series mostly up to about 58 µM); in the data active = activity change below about -25%
Target sequence (Q92551 whole entry, looked up): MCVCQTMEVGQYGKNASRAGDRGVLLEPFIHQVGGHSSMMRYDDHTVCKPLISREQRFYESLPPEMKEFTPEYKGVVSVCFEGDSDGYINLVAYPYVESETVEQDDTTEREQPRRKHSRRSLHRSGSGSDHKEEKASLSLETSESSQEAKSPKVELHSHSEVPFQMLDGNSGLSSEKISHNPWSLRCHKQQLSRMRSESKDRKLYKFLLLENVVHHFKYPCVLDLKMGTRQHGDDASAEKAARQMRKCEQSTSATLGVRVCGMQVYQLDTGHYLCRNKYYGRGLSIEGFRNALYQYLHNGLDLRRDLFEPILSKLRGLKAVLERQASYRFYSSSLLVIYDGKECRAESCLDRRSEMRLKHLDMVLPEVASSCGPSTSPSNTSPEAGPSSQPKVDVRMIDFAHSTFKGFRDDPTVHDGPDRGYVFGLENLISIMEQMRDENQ
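ADP-Glo luminescence measures ADP made by human IP6K1 during a 2 h RT reaction with ATP/IP6 (mix at 1.3 mM/130 uM); top library doses 57.5 and 19.1 uM final.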
SNCA viab count – GF-AFC viability counterscreen for inhibitors of alpha-synuclein gene (SNCA) expression; HEK-293-SNCA-luc viability, GF-AFC fluorescence, 24 h; Potency, µM (titrated, usually from 57.1 µM), without a hit: at the highest dose activity change, negative = cytotoxicity, most hits filed as cytotoxic; 150,000 compounds, 0.12% hits;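 note: potency is the fitted concentration of half-maximal effect; 0% = DMSO-treated cells and -100% = medium-only wells without cells; nearly all actives have a fitted effect of over 30% in size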
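Cytotoxicity counterscreen: after 24 h compound treatment of genome-edited SNCA-luciferase HEK-293 cells, live-cell protease substrate GF-AFC read by fluorescence after 30 min; activity scaled between DMSO (0%) and medium-only (-100%), curves Hill-fitted.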
IP6K1 inh cnf – Confirmatory qHTS assay for small molecule inhibitors of Inositol hexaphosphate kinase 1 (IP6K1); shares compounds with IP6K1 inhibitor; recombinant IP6K1 kinase, ADP-Glo luminescence, 2 h; Potency, µM (titrated, usually from 49 µM), for inactives: at the highest dose activity change, negative = inhibition, most hits filed as inhibitors; 1,200 compounds, 13% hits; AID 1645852, 2021; note: potency is the fitted concentration of half-maximal effect; nearly all actives have a fitted effect of over 65% in size
The depositor's hits bear a star; i = inactive; ? = inconclusive; . = not tested or not shown; ! = a repeat was not active; [ ] = another dose, or the depositor's remark. Most compounds without a hit are left out; they make up all but 1.1% or so of the library. Unless noted, calls come from the whole dose curve; as a rule, active = well fitted curve in the direction sought with a large enough effect; inconclusive = small, poorly fitted or top-dose-only effect, or another doubt; inactive = no such curve, though single readings can be large; an effect the other way counts as inactive or inconclusive. Unless noted, % is set by controls: 0 for no effect and ±100 for the full control effect.

SMILES | GPT2 inh | SNCA expr inhib | IP6K1 inhibitor | SNCA viab count | IP6K1 inh cnf
CCOc1ccc(NC(=O)c2cc(-c3ccc[nH]3)n[nH]2)cc1 | 4.4% | 12.8% | 15.1 | -11.5% | -4.0%
Cc1cc(Nc2nc(N[C@@H](C)c3ncc(F)cn3)ncc2Cl)n[nH]1 | 2.4% | ? | -1.5 | ? | 0.6%
COc1ccc(CN(Cc2ccco2)c2cnc(S(C)(=O)=O)nc2C(=O)Nc2ccc(C)cc2C)cc1 | . | 3.9% | -26.5* | -1.2% | -3.2%
CC(C)C[C@H](C(=O)O)c1cc(-c2ccc(C(F)(F)F)cc2)cc(-c2ccc(C(F)(F)F)cc2)c1 | 0.9% | . | -29.9* | -34.3% | ?
CCn1nccc1C(=O)N1CCC2(CC1)CC(N(Cc1ccccc1)C1CC1)CCO2 (stereo unspecified) | i | -6.9% | -10.2 | 4.9% | .
CCOc1cccc(CN2CCCC23Cc2ccccc2CNC3=O)c1 (stereo unspecified) | i | -13.4% | -3.7 | 4.1% | .
Cc1cn(C)c(CC(=O)N2CCN(c3cccc(Cl)c3)CC2)c1C(=O)O | . | 5.8% | -25.6* | 0.9% | -24.8%
Cc1ccc(NC(=O)c2nc3sccn3c2-c2cccc(C(F)(F)F)c2)cc1 | 1.6% | -25.6% | 7.8 | -11.8% | .
O=C(NCCc1c[nH]c2ccccc12)Nc1ccccc1C(F)(F)F | . | -13.4% | -14.7 | -14.3% | .
Cn1nnnc1Sc1ncnc2scc(-c3ccc(C#N)cc3)c12 | . | . | . | . | -5.0%
Cn1nnnc1Sc1ncnc2scc(-c3cc4ccccc4o3)c12 | . | . | . | . | -5.1%
O=C(Nc1cnc(N2CCC(N3CCCCC3)CC2)c(C(=O)O)c1)c1ccc(Br)cc1 | . | -7.3% | -34.3* | 4.6% | ?
COc1ccc(OC)c(CCNC(=O)c2cnn(-c3ccc(C)cc3C)c2C2CCN(C(=O)OC(C)(C)C)CC2)c1 | . | ? | 0.1 | -29.5% | .
Nc1c(S(=O)(=O)O)cc(Nc2ccc(Nc3nc(Cl)nc(Nc4ccc(S(=O)(=O)O)cc4)n3)c(S(=O)(=O)O)c2)c2c1C(=O)c1ccccc1C2=O | i | -4.8% | . | -16.1% | 2.91µM*
COc1cc([N+](=O)[O-])ccc1NC(=O)c1nc2ccccc2n(C)c1=O | . | 18.0% | 17.1 | 6.1% | .
COc1ccc(C=Cc2cc(OC)c(OC)c(OC)c2)cc1O | 2.2% | -2.1% | . | -13.8% | .
CC(C)CCN(Cc1ccco1)C(=O)Cn1ncc2c([nH]c3ccccc32)c1=O | . | ? | -28.6* | -0.4% | -9.2%
Cc1ccc(Nc2ccnc(N3CCC(NC(=O)c4ccc(C)cc4)CC3)n2)cc1 | -20.6% | 18.8% | -6.0 | -26.4% | .
O=c1ncn(CC2CC2)c2ccc(-c3ccoc3)nc12 | 2.6%[88.5 µM] | 1.7%[87.6 µM] | -32.4* | -4.7%[87.6 µM] | -4.4%[92.2 µM]
O=S(=O)(c1cccc(Cl)c1)n1c(/C=C/c2ccccc2Cl)nc2ccccc21 | . | ? | -39.1* | -22.9% | ?
CN1CCN(c2cc(=O)c3ccnc(N4CCN(c5ccccn5)CC4)c3o2)CC1 | i | -12.4%[87.6 µM] | -26.4* | -2.0%[87.6 µM] | -26.9%
COc1cccc2c1cc1c(=O)n(CC(=O)NCc3ccc(C)o3)nc(C)n12 | . | -7.5% | -29.8* | 8.1% | -3.8%
CCOC1CCOC2(CCN(C(=O)c3ccc(C)nc3)CC2)C1 (stereo unspecified) | i | 1.3% | 8.8 | 10.9% | .
Cc1ccc(-c2cc(C(=O)N3CCC(c4nc(C5CCOCC5)no4)C3)c3ccccc3n2)cc1C (stereo unspecified) | -3.7% | 10µM* | -28.2* | ? | -2.2%
CCn1c2c(c(=O)n3ncc(C(=O)Nc4ccc(C(=O)OC)cc4)c13)CN(Cc1ccc(OC)cc1)CC2 | . | -3.6% | -34.9* | 4.1% | -6.4%
SMILES | GPT2 inh | SNCA expr inhib | IP6K1 inhibitor | SNCA viab count | IP6K1 inh cnf
O=C(NCc1ccc(Cl)cc1)c1ccc2nnc(-c3cccnc3)n2c1 | i | 2.4% | 0.6 | 6.6% | .
CCOC(=O)C1=CN(CC(=O)Nc2cc(Cl)ccc2C)S(=O)(=O)N=C1C | -8.5% | 0.3% | 9.4 | 7.7% | .
Cc1ccc(C)c(N2CCN(S(=O)(=O)c3csc(C(N)=O)c3)CC2)c1 | . | -23.8% | -30.1* | -5.2% | ?
CCN1C(=O)CC(C(=O)Nc2ccc(OC)cc2)SC1=Nc1ccc(C)c(C)c1 (stereo unspecified) | . | ? | -4.6 | -1.1% | .
CC(C)Cc1nc(CN(C)C(=O)c2cccc(CCC(C)(C)O)c2)no1 | i[11.5 µM] | ? | -31.8* | -7.5% | -12.4%
CCOC(=O)c1c(NC(C)=O)c2c3c(sc2n1Cc1nc(-c2ccccc2Cl)oc1C)CCCC3 | . | ? | -30.4* | -23.5% | 10.6%
O=C1N(CCc2ccccc2)c2ccccc2C12CCN(CC1CC1)C2 (stereo unspecified) | i | ? | 2.3 | ? | .
COc1cccc(CNC(=O)c2nn(C)c3c2CSc2ccccc2-3)c1 | . | -3.8% | -32.3* | -0.8% | ?
CNS(=O)(=O)c1ccc(C2CC(=O)Nc3cc(O)c(OC)cc32)cc1 (stereo unspecified) | ? | -10.3% | 0.9 | -8.0% | .
CCOc1cc2sc(N3CCC(C(=O)Nc4ccc(C)cc4)CC3)nc2cc1Br | . | 205.9% | -3.1 | 5.7% | .
COc1ccccc1C(=O)N1CCc2nnc([C@@H]3C[C@@H](O)CN3C(C)C)n2CC1 | i | -6.9% | -3.0 | 9.2% | .
Cc1[nH]c(/C=C2\C(=O)Nc3ccccc32)c(C)c1CCC(=O)O | . | . | . | . | 9.1%
Fc1ccc(CNc2nc(-c3ccccc3C(F)(F)F)nc3ccccc23)cc1 | . | . | . | . | -1.9%
COCC(=O)Nc1cccc(-c2nc3cccnc3s2)c1 | . | 120.5% | -26.8* | 5.9% | ?
O=C(Nc1cccc(F)c1)Nc1ccnn1C1CCN(C(=O)C2CCC2)CC1 | -0.7%[11.5 µM] | 18.5% | -31.8* | 3.6% | -5.3%
O=C(Nc1ccc(N2CCOCC2)c(C(=O)O)c1)c1ccc(Br)cc1 | . | 33.7% | -33.4* | 7.5% | ?
O=C1COc2ccc(-c3ccoc3)nc2CN1Cc1ccc(C(F)(F)F)cc1 | i | -20.1%[87.6 µM] | -28.7* | -10.2%[87.6 µM] | ?
O=C(O)c1ccc(-c2c[nH]c3ncc(-c4ccccc4)cc23)cc1C1CCCC1 | i | ? | . | 5.0% | ?
Cc1cccc(NC(=O)CSc2cn(CC(=O)N3CCCCCC3)c3ccccc23)c1 | . | ? | -41.4* | -21.2% | -4.1%
CNC(=O)c1ccc2c(C(=Nc3cccc(CN(C)C)c3)c3ccccc3)c(O)[nH]c2c1 | ? | ? | -5.0 | ? | .
Cc1cc(Nc2cccc(Cl)c2)nc2ccc(NC(=O)c3cccnc3)cc12 | . | ? | 17.1 | ? | .

Bioassay records as filed in PubChem BioAssay.
